{
  "source": "PubChem BioAssay (NCI)",
  "note": "About 83,000 compounds went through this panel and 20% of them were active in at least one assay; those are over-represented in the sample as a whole.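 Negative percent growth values reflect cell death: -40 means 40% of the cells present at the start died, and -100 means all died.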 Unmarked numbers belong to inactive results. The source made the active and inactive calls. Rule for the calls: active = growth percent below 10; inactive = the rest.",
  "data": [
    {"test_system": "T-47D breast", "experiment": "NCI-60 one-dose screen, 48 h (100 = growth as untreated, 0 = no growth, -100 = all killed)", "conditions": "10 µM unless noted", "values": [
      {"smiles": "COc1cccc(-c2nc3sccn3c2-c2ccnc(NCCCNS(=O)(=O)c3c(Cl)cccc3Cl)c2)c1", "growth": "5.35% (active)"},
      {"smiles": "CC1=NN(c2nc(-c3ccc(Cl)cc3)c(C#N)c(N3CCOCC3)n2)C(=O)C1", "growth": "93.3%"},
      {"smiles": "Cc1nc2c3c(-c4ccccc4)c(-c4ccccc4)oc3ncn2n1", "growth": "70%"},
      {"smiles": "C=CC(=O)Nc1cccc(-c2nc(SC)nc(NCc3ccccc3)c2C#N)c1", "growth": "28.5%"},
      {"smiles": "N#Cc1c(N)n(CCNC(=O)c2ccccc2)c2nc3ccccc3nc12", "growth": "95.4%"},
      {"smiles": "C=C(C)[C@@H]1CC[C@]2(C(=O)OC)CC[C@]3(C)[C@H](CC[C@@H]4[C@@]5(C)C/C(=C/c6cccc(I)c6)C(=O)C(C)(C)[C@@H]5CC[C@]43C)[C@@H]12", "growth": "93.6%"},
      {"smiles": "Cc1c(/C=C/[N+](=O)[O-])ccc2c1[nH]c1ccccc12", "growth": "78.1%"},
      {"smiles": "COc1cc(/C=C/c2cc(O)c3cc(C(C)=O)c(=O)oc3c2)cc2c1O[C@]1(C)CC[C@@H](O)C(C)(C)[C@H]1C2", "growth": "60%"},
      {"smiles": "CCCOc1ccc2nc(NC(=O)OC)[nH]c2c1", "growth": "89.8%"},
      {"smiles": "COc1cc(/C=C/C(=O)c2ccc(O)c(CN3CCN(c4cc5c(cc4F)c(=O)c(C(=O)O)cn5C4CC4)CC3)c2)cc(OC)c1OC", "growth": "50.4%"},
      {"smiles": "C=CCSSc1ncnc2c1ncn2C1OC(CO)C(O)C1O", "note": "(stereo unspecified)", "growth": "24.3%"},
      {"smiles": "COc1cc2nc(N3CCCC3)nc(NCc3ccccc3)c2cc1OC", "growth": "7.79% (active)"},
      {"smiles": "CC[C@H]1OC(=O)[C@H](C)[C@@H](O[C@H]2C[C@@](C)(OC)[C@@H](O)[C@H](C)O2)[C@H](C)[C@@H](O[C@@H]2O[C@H](C)C[C@H](N(C)C)[C@H]2O)[C@](C)(O)C[C@H](C)CN(C)[C@H](C)[C@@H](O)[C@]1(C)O", "growth": "108%"},
      {"smiles": "CSc1nc(NCCN2CCOCC2)c(C#N)c(-c2cccc([N+](=O)[O-])c2)n1", "growth": "96.8%"},
      {"smiles": "CC(C)c1c(C(=O)c2ccccc2)c(-c2ccccc2)c(-c2ccc(F)cc2)n1CC[C@@H](O)C[C@@H](O)CC(=O)O", "growth": "91.4%"},
      {"smiles": "N#CCCN=Nc1c(O)[nH]c2ccc([N+](=O)[O-])cc12", "growth": "93.1%"},
      {"smiles": "CC[C@@H]1O[C@H](O[C@@H](c2cnc[nH]2)[C@H](NC(=O)c2nc([C@H](CC(N)=O)NC[C@@H](N)C(N)=O)nc(N)c2C)C(=O)N[C@H](C)[C@H](O)[C@H](C)C(=O)N[C@@H](C(=O)NCCc2nc(-c3nc(C(=O)NCCCCN=C(N)N)cs3)cs2)[C@@H](C)O)[C@H](O[C@@H]2O[C@H](CO)[C@H](O)[C@H](OC(N)=O)[C@@H]2O)[C@H](C)[C@@H]1C", "growth": "57.4%"},
      {"smiles": "COc1cc2nc(N3CCCC3)nc(Nc3ccccc3)c2cc1OC", "growth": "-49.1% (active)"},
      {"smiles": "Nc1nc2ncc(CCNc3ccc(C(=O)O)cc3)nc2c(=O)[nH]1", "growth": "115%"},
      {"smiles": "CCCN1CCN(c2ccc3nc(-c4ccc5nc(-c6ccc(OCC)cc6)[nH]c5c4)[nH]c3c2)CC1", "growth": "47.2%"},
      {"smiles": "COc1ccc(Nc2nc(SC)nc(-c3cccc([N+](=O)[O-])c3)c2C#N)cc1", "growth": "70.1%"},
      {"smiles": "O=C1CC(=NCC(=O)n2c(-c3ccccc3)nc3ccccc32)NN1", "growth": "89.4%"},
      {"smiles": "CC(C)(O)c1cn(CCCCN2C(=O)C(=O)c3ccccc32)nn1", "growth": "99.5%"},
      {"smiles": "CCCCCCCCCCCCC[N+](C)(C)Cc1ccccc1", "growth": "15.1%"},
      {"smiles": "COc1ccc(/C=C/C(=O)c2ccc(O)c(CN3CCN(c4cc5c(cc4F)c(=O)c(C(=O)O)cn5C4CC4)CC3)c2)cc1", "growth": "37.6%"},
      {"smiles": "O=S(=O)(Nc1ccc(OC(F)F)cc1)c1ccc(-c2cnc(C3CC3)o2)cc1", "growth": "48.3%"},
      {"smiles": "N#C/C(=C\\c1ccc(-c2cc(C(F)(F)F)ccc2Cl)o1)c1nc(-c2ccco2)cs1", "growth": "80.1%"},
      {"smiles": "O=C(O)c1ccc(N=CC(=O)c2ccc(-c3ccccc3)cc2)cc1", "growth": "100%"},
      {"smiles": "COc1cccc(-c2nn(C(C)(C)C)cc2-c2ccnc(NCCCNS(=O)(=O)c3ccc(C)cc3)c2)c1", "growth": "98.1%"},
      {"smiles": "CC(C)n1c(/C=C/[C@@H](O)C[C@@H](O)CC(=O)O)c(-c2ccc(F)cc2)c2ccccc21", "growth": "72.7%"},
      {"smiles": "N#Cc1c(-c2ccc(Cl)cc2)nc(N/N=C/c2cccc(Br)c2)nc1N1CCOCC1", "growth": "67.5%"}
    ]}
  ]
}
